Data on 92 compounds can be found in PubChem BioAssay AID2314 (National Center for Advancing Translational Sciences (NCATS), 2010).

Out of some 300,000 compounds screened, about 37,000 (12%) were called active. Cut-off read from the data, not from the text of the source: active = max response mostly above about 13% (no sharp cut-off); inactive = mostly below about 14%. Shown is part of a subset that was picked to be rich in actives.

This test is described as follows: Cycloheximide Counterscreen for Small Molecule Inhibitors of Shiga Toxin. Note: read at 38.3 µM for the half of the compounds with a filed dose; 0% is about no effect. The conditions noted are these: cell reporter, cycloheximide protein synthesis inhibition counterscreen; stronger effect = higher value. A general note: A counterscreen serves to expose hits that act by an unwanted route or on another target.
`CCN1/C(=C\c2ccc3ccccc3[n+]2CC)Sc2cc(C)ccc21`: the max response is 1.19% (inactive).

With `Cc1cccc(C)c1N1C(=O)CN(Cc2ccccc2)C1=S`, the max response is -2.32% (inactive).

As for `Fc1ccc(CNCc2ccc(Br)cc2)cc1`, the max response is 2.17% (inactive).

`Cc1noc(C)c1CSc1nc2cc(S(=O)(=O)N3CCOCC3)ccc2o1`: the max response was -1.38% (inactive).

For `CCN(CC(=O)Nc1ccc2c(c1)OCCO2)Cc1cc(=O)oc2cc(C)c(C)cc12`, the max response is 11.2% (active).

`CCOc1ccc(C(=O)Nc2nccs2)cc1[N+](=O)[O-]`: the max response is 28.1% (active).

Consider `COc1cccc(C(=O)CC(=O)C(=O)Nc2ccc([N+](=O)[O-])cc2C)c1`, for which the max response was -0.608% (inactive).

Take `O=C(N/N=C/c1cccc(O)c1)c1cc2c(ccc3ccccc32)o1`: the max response is 8.61% (inactive).

Take `O=C1NN(c2ccccc2)C(=O)/C1=C/c1ccc(-c2cccc(C(=O)O)c2)o1`: the max response was 21% (inactive).

`CNS(=O)(=O)c1ccc(NC(=O)Nc2ccc3c(c2)OCO3)cc1`: the max response is 46.9% (active).

With `c1ccc(-c2nnc(SCc3nc4ccccc4[nH]3)o2)cc1`, the max response was 10.9% (inactive).

For the compound `O=C(NCC1CCCO1)c1ccccc1-c1nc(-c2ccccc2Cl)no1` (configuration not stated), the max response is 27.4% (active).

For the compound `Cc1nc2cc(-c3ccc(F)cc3)nn2c(N2CCOCC2)c1C`, the max response was 16.4% (inactive).

With `O=C(NC(=S)Nc1ccc(Cl)c(C(=O)O)c1)c1cncc(Br)c1`, the max response is 1.31% (inactive).

Regarding `CCC(=O)NC(=Nc1nc2ccccc2s1)NC(=O)CC`, the max response was 28.7% (active).

As to `CC(C)CNS(=O)(=O)c1ccc(OCC(=O)Nc2ccc3c(c2)OCO3)c(Cl)c1`, the max response is 5.31% (inactive).

Regarding `CCOc1cc(N2CCOCC2)c(OCC)cc1NC(=O)c1cc(C)nc2ccccc12`, the max response is -1.57% (inactive).

On to `CCOc1ccc(NC(=O)N(CCC(C)C)C(C)c2ccco2)cc1` (configuration not stated), for which the max response is 8.57% (inactive).

For the compound `O=C(Nc1ccccc1)Nc1ccc(C(F)(F)F)cn1`, the max response is 13% (inactive).

Turning to `Oc1ccccc1N1CCN(C(=S)NCc2ccccc2)CC1`, the max response is 31.8% (active).

On to `CCCn1c(C(C)Nc2nc(-c3ccc(C)cc3)cs2)nc2cc(Cl)c(N3CCCCC3)cc21` (configuration not stated), for which the max response was -2.37% (inactive).

For the compound `CCOCc1nnc(NC(=O)CCC2CCCCC2)s1`, the max response is 9.52% (inactive).

For `O=C(Cn1cc(-c2nnnn2-c2ccc(Cl)cc2)c(=O)c2ccccc21)c1ccccc1`, the max response was -5.16% (inactive).

Turning to `Cc1ccc(NC(=O)c2cc(-c3ccc(C)o3)nc3ccccc23)nc1`, the max response was -0.954% (inactive).

With `CCOC(=O)C1(Cc2ccc(Cl)cc2)CCN(C(C)CCn2cccn2)CC1` (configuration not stated), the max response was -3.1% (inactive).

As to `Cc1ccc(C(=O)NCC(=O)OCc2nnc(-c3ccccc3)o2)cc1`, the max response is 23.8% (active).

On to `CCOC(=O)c1c(NC(=O)C2CC=CCC2C(=O)O)sc(C)c1CC` (configuration not stated), for which the max response is -3.33% (inactive).

As for `CC(=O)c1ccc(OC(=O)N2CCOCC2)cc1`, the max response is 11.8% (inactive).

As for `CCn1c(=O)c(=O)[nH]c2c(=O)oc3ccc(S(=O)(=O)Nc4ccc(OC)cc4)cc3c21`, the max response was -4.34% (inactive).

In the case of `CCOC(=O)C1(Cc2ccccc2C)CCCN(C(=O)c2ccc(COC)o2)C1` (configuration not stated), the max response was 35.6% (active).

Regarding `C=CCN1C2CCCC1CC(NC(=S)Nc1cccc(OC)c1)C2` (configuration not stated), the max response is -2.67% (inactive).

With `Cn1nc(-c2ccccc2)c2cc([N+](=O)[O-])ccc21`, the max response was 1.38% (inactive).

For `Nc1nc(SCC(=O)N2CCN(S(=O)(=O)c3ccc(Cl)cc3)CC2)n[nH]1`, the max response is 6.07% (inactive).

On to `Cc1nc(NC(=O)c2cccc(Cl)c2)sc1-c1csc(Nc2cccc(Cl)c2)n1`, for which the max response was -1.16% (inactive).

For the compound `CC(C)(C)c1ccc(CN2C(=O)c3ccccc3S2(=O)=O)cc1`, the max response was 17.5% (active).

With `COc1ccc(/C=C/c2noc(-c3ccccc3OC(C)=O)n2)cc1`, the max response was 19% (active).

On to `COc1ccc(/C(N)=N/OC(=O)Cc2ccccc2)cc1`, for which the max response was 46.9% (active).

Consider `CCC(C(=O)OCC(=O)Nc1c(Cl)cc(Cl)cc1Cl)c1ccccc1` (configuration not stated), for which the max response was 1.18% (inactive).

For the compound `CC/C(=N\NC(=O)c1ccccc1Cl)c1ccc(Br)s1`, the max response is -0.594% (inactive).

In the case of `COc1ccc(C(C(=O)NC(C)(C)C)N(C(=O)Cn2nnc3ccccc32)c2ccc(C(C)=O)cc2)cc1O` (configuration not stated), the max response was 14.1% (active).

Take `COc1ccccc1Oc1ccc(N/C=C2/CCCC2=O)cc1`: the max response was 15.4% (active).

Turning to `COc1ccc2c(c1OC)C(=O)c1ccccc1C2=O`, the max response was 2.67% (inactive).

Regarding `CNC(=S)N/N=C1\C2CN3CCN(C2)CC1(c1ccccc1)C3`, the max response was 0.185% (inactive).

Consider `Cc1ccc(-n2c(O)c(C=Nc3ccc(S(=O)(=O)Nc4ncccn4)cc3)c3ccccc3c2=O)cc1C`, for which the max response was 9.64% (inactive).

As for `CCOC(=O)N1CCN(C(=O)C(C)NC(=O)c2ccco2)CC1` (configuration not stated), the max response is 1.53% (inactive).

As for `CCn1c(CSCc2c(Cl)cccc2Cl)n[nH]c1=S`, the max response was 7.21% (inactive).

Regarding `C[N+](C)(C)CCNC(=O)c1cc[n+](Cc2ccccc2)c(/C=N/O)c1`, the max response was -2.41% (inactive).

Take `COc1ccc(C(C(=O)NCC2CCCO2)N(C(=O)Cn2nnc3ccccc32)c2ccc(NC(C)=O)cc2)cc1OC` (configuration not stated): the max response is -1.07% (inactive).

Consider `CCOC(=O)C(NC(C)=O)C(=O)Nc1ccc(OC)cc1` (configuration not stated), for which the max response was -2.02% (inactive).

In the case of `Cc1nnc(Sc2nc3c(c(=O)[nH]c(=O)n3C)n2Cc2ccccc2)s1`, the max response is -5.79% (inactive).

Consider `COc1cc(C2C(C(=O)c3ccco3)=C(O)C(=O)N2c2cc(C)on2)ccc1OCc1ccccc1` (configuration not stated), for which the max response was -4.25% (inactive).

Turning to `O=C(N/N=C/c1ccc([N+](=O)[O-])cc1)C(=O)N1CCCC1`, the max response is -0.79% (inactive).

Turning to `Cc1ccc2c(c1)N(CC(=O)N1CCCC(C)C1)C(=O)CO2` (configuration not stated), the max response was -3.96% (inactive).

Regarding `COc1ccc(Nc2nc(-c3cccnc3)nc3ccccc23)cn1`, the max response was -4.67% (inactive).

Turning to `O=C(Nn1cnnc1)c1cc(Cl)ccc1Cl`, the max response was 1.72% (inactive).

Regarding `N#Cc1ccc(C2N=C(c3ccccc3)NO2)cc1` (configuration not stated), the max response was 50.7% (active).

`CCOC(=O)C(Cc1ccccc1)NC(=O)CCC(=O)c1ccc(OC)cc1` (configuration not stated): the max response was -1.47% (inactive).

Regarding `COc1ccc(NC(=O)c2sc(N3CCOCC3)nc2-c2ccccc2)c(OC)c1`, the max response is -2.89% (inactive).

On to `Cc1cccc(NC(=O)c2nnn(-c3cccc(C(F)(F)F)c3)c2N)c1`, for which the max response is 19.9% (inactive).

For `O=C(NCC1CCN(Cc2ccccc2Cl)CC1)Nc1cccc(Cl)c1`, the max response is 9.67% (inactive).

In the case of `COc1cc(OC)c(S(=O)(=O)Nc2ccccc2C(=O)O)cc1S(=O)(=O)Nc1ccccc1C(=O)O`, the max response was -2.35% (inactive).

Regarding `CCOc1ccccc1OCCCNCc1ccccc1`, the max response is -2.14% (inactive).

Consider `Cn1cccc1C(=O)NC(=O)COC(=O)Cc1coc2ccc3ccccc3c12`, for which the max response was 4.33% (inactive).

For `O=C(Cn1c(-c2cscn2)nc2ccccc21)Nc1ccc(Cl)cc1`, the max response is -2.37% (inactive).

Take `CC1(c2ccccc2)CC(C)(C)N(C(=O)c2cc([N+](=O)[O-])cc([N+](=O)[O-])c2)c2ccccc21` (configuration not stated): the max response is -4.42% (inactive).

`CCN(CC)CCCNC(=O)c1ccc2c(=O)n(Cc3ccc4c(c3)OCO4)c(=S)[nH]c2c1`: the max response is 5.61% (inactive).

Consider `O=C1c2ccccc2C(=O)N1c1cccc2ccccc12`, for which the max response is -0.411% (inactive).

Turning to `Cc1cc(C)c(NC(=O)C[N+](C)(C)CC(O)COc2cccc3ccccc23)c(C)c1` (configuration not stated), the max response is -2.87% (inactive).

`O=C(N/N=C/c1cc(Cl)cc([N+](=O)[O-])c1O)C(O)(c1ccccc1)c1ccccc1`: the max response was -1.36% (inactive).

With `CC(=O)Oc1c(C(=O)c2nnc(C)o2)c(=O)n(Cc2ccccc2)c2ccccc12`, the max response is -0.619% (inactive).

Take `CCS(=O)(=O)n1nc(-c2ccccc2)nc1SCc1ccccc1`: the max response was 62.5% (active).

Take `Cc1ccc2cc(C)c(N3CCC(C)CC3)nc2c1`: the max response was 23.2% (active).

Take `Cc1ccc(C)c(N2CCN(C(=O)CCc3nc4ccccc4[nH]3)CC2)c1`: the max response is -4.18% (inactive).

`CN(C)/N=C/c1cn(-c2ccccc2)nc1-c1cccnc1`: the max response is 6.55% (inactive).

Consider `O=C(Nc1nc2cc3c(cc2s1)OCCO3)c1cccc(S(=O)(=O)N2CCOCC2)c1`, for which the max response is -5.43% (inactive).

As for `Cc1ccc(/C=N/NC(=O)CN2CCN(Cc3ccccc3)CC2)s1`, the max response is 8.96% (inactive).

Consider `CC(C)(C)OC(=O)NCCCCCC(=O)N/N=C/c1coc2ccccc2c1=O`, for which the max response was 37.7% (active).

As to `CCOc1ccc(S(=O)(=O)N2CCCC(C(=O)N3CCC(C(N)=O)CC3)C2)cc1Cl` (configuration not stated), the max response was 23.5% (active).

Take `COc1ccccc1C1=Nc2cccc3cccc(c23)N1`: the max response is -1.72% (inactive).

`COc1ccc2c(c1)C(NS(=O)(=O)OCC(Cl)(Cl)Cl)CCC2` (configuration not stated): the max response is 0.921% (inactive).

In the case of `COc1ccc(Cc2nnc(SCC(=O)Nc3ccc(C)c(C)c3)o2)cc1OC`, the max response is -0.716% (inactive).

Take `NC(=O)c1cc(S(=O)(=O)N2CCCC2)ccc1OCc1ccc(F)cc1`: the max response was 8.59% (inactive).

Turning to `Cc1cc(Cl)c(S(=O)(=O)N(C)C)cc1OCC(N)=O`, the max response was 4.25% (inactive).

`C/C(N)=C(/C#N)C(=O)COC(=O)c1cc(-c2ccccc2)nc2ccc(Br)cc12`: the max response was -2.32% (inactive).

For the compound `CCOc1ccc(N(C(=O)c2snc(C(N)=O)c2N)C(C(=O)NCC2CCCO2)c2c[nH]c3ccccc23)cc1` (configuration not stated), the max response was 1.95% (inactive).

For `CC(C)(C)c1ccc(CCC2OCC(CN3CCOCC3)O2)cc1` (configuration not stated), the max response was 16.4% (inactive).

`COc1cc(/C=C2/C(=O)NN(c3cccc(Cl)c3)C2=O)cc(Br)c1O`: the max response was 0.32% (inactive).

On to `COCC(=O)N1CCc2ccc(NC(=O)c3ccccc3Cl)cc2C1`, for which the max response was -1.85% (inactive).

Consider `O=C(CCS(=O)(=O)c1ccccc1)NC1CCCC1`, for which the max response is 49.1% (active).

As for `CC(C)CNC(=O)c1cc(-c2ccc(Br)cc2)on1`, the max response was 36% (active).

`Cc1ccc(S(=O)(=O)N(CC(O)CN2CCCCC2)c2cccc([N+](=O)[O-])c2)cc1` (configuration not stated): the max response was -3.71% (inactive).

For `CCN(CC)S(=O)(=O)c1ccc(Cl)c(C(=O)NC(C)C(c2cccs2)N2CCCC2)c1` (configuration not stated), the max response was 3.13% (inactive).
